# Cycloheximide cs = affects cycloheximide protein synthesis inhibition readout, counter-screen; cell reporter, cycloheximide protein synthesis inhibition counterscreen; max response, %; hit rate 12% among 300,000; in the data active means max response mostly above about 13%, no sharp cut-off; inactive means mostly below about 14%; further: read at 38.3 µM for the half of the compounds with a filed dose; 0% is about no effect
# LmPK inh = inhibitors of Leishmania mexicana pyruvate kinase. Q27686. purified LmPK, Kinase-Glo ATP luminescence, 1 h. Potency, µM (doses to about 57.5 µM), without a hit: at the top dose activity change, negative = inhibition, actives largely listed as inhibitors. hit rate 0.37% among 290,000. AID 1721; further: potency means the concentration at half of the fitted maximal effect; on the % scale 0 is the no-effect control and ±100 the full control effect
#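 Kinase-Glo luminescence read after 1 h RT reaction of 0.1 nM LmPK with 0.5 mM PEP and 0.1 mM ADP. Activity scaled between uninhibited and enzyme-free controls.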
# Sm TGR block = S. mansoni TGR enzyme inhibition; Q962Y6; purified TGR, DTNB reduction, TNB absorbance 405 nm; Potency, µM (highest dose often 114 µM), for the others: top-dose activity change, negative = inhibition, actives largely listed as inhibitors; hit rate 3% among 360,000; AID 485364; further: potency means the concentration at half of the fitted maximal effect; on the % scale 0 is the no-effect control and ±100 the full control effect; nearly all actives have a fitted effect of over 60% in size
#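 TGR 20 nM + NADPH 100 uM (dispensed conc.), cpd preinc 15 min RT; start with NADPH (500 uM addition) then DTNB (15 mM addition). Kinetic TNB absorbance, 405 nm filter. Four-parameter Hill fit across titration.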
# FBPA Giardia inh = inhibitors of Giardia lamblia fructose-1,6-bisphosphate aldolase; purified Giardia FBPA; Potency, µM (titrated, usually from 59.6 µM), without a hit: at the top dose activity, negative = inhibition, hits mostly inhibitors; hit rate 0.71% among 290,000; AID 2451; further: potency means the concentration at half of the fitted maximal effect; on the % scale 0 is the no-effect control and ±100 the full control effect; nearly all actives have a fitted effect of over 55% in size
# Target sequence (A8B2U2 whole entry, looked up): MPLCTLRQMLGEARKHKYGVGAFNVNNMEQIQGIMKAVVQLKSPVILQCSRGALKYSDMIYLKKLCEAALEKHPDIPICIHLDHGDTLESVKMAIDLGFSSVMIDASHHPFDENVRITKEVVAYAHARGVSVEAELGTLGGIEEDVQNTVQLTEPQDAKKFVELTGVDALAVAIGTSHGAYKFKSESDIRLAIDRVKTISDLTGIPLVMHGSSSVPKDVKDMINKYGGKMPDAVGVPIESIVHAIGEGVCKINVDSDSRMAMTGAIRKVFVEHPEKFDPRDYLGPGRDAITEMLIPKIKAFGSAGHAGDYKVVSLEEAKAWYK
#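 40 nM FBPA preincubated 10 min at RT with compound (up to 57.5 uM final), then substrate plus GAPDH/TPI/NAD/arsenate coupling and diaphorase/resazurin added. Fluorescence read after 20 min at RT, 525/598 nm.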
# Tb PYK inh = blocks Trypanosoma brucei pyruvate kinase. Q57TT1. hit rate 0.12% among 410,000. Potency, µM (titrated, usually from 76.8 µM), inactives show at the top dose activity, negative = inhibition, actives largely listed as inhibitors. AID 624173. TbPYK enzyme, Kinase-Glo Plus ATP luminescence, 45 min; further: potency means the concentration at half of the fitted maximal effect; on the % scale 0 is the no-effect control and ±100 the full control effect; nearly all actives have a fitted effect of over 50% in size
#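 Luminescent Kinase-Glo Plus end-point after 45 min room-temperature reaction of T. brucei pyruvate kinase started with 130 uM ADP (final). Buffer TEA 50 mM pH 7.2 with KCl, MgCl2, BSA, Tween-20; titration-based qHTS with fitted concentration-effect curves.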
# Shiga inhibitor = inhibitors of Shiga toxin in Vero cells; inhibition, % at 38.7 µM; hit rate 9.2% among 290,000; Vero cells, Shiga toxin protein synthesis inhibition reporter; AID 2315; in the data active means inhibition mostly above about 28%, no sharp cut-off; inactive means mostly below about 43%; further: 0% is about no effect
# Starred values were filed as active, the others as inactive; ? = inconclusive; nt = no result given; [ ] = another dose, or the depositor's remark. The full list was thinned out, with hits kept by preference. Unless noted, the call rests on the fitted dose curve; in most records, active means well fitted curve in the direction sought with a large enough effect; inconclusive means small, poorly fitted or top-dose-only effect, or another doubt; inactive means no such curve, though single readings can be large; an effect the other way counts as inactive or inconclusive.
SMILES,Cycloheximide cs,LmPK inh,Sm TGR block,FBPA Giardia inh,Tb PYK inh,Shiga inhibitor
COc1ccc(NC(=O)c2ccco2)cc1NC(=O)C(C)(C)Oc1ccc(Cl)cc1,nt,nt,-14%,nt,-8%,nt
CC(Cc1cccnc1)NC(=O)c1cc(COc2ccc(F)cc2F)on1 (centres undefined),7,-8%,2%,nt,-4%,28
Clc1ccc(-n2nnnc2SCc2cn3ccccc3n2)cc1,1,-8%,-9%,2%,-8%,-7
CCc1ccccc1NC(=O)C(=O)NCC(c1cccnc1)N1CCc2ccccc21 (centres undefined),nt,nt,-5%,nt,-5%,nt
Cc1ccc(C)c(-c2nc3cc(N)ccc3o2)c1,11,-9%,3%,-9%,-5%,28*
COc1ccc(C(C)=O)cc1Cn1c(=O)cc(C)[nH]c1=O,-5,-5%,40µM*,15%,0%,-12
O=C(CC(c1ccccc1)c1cc(Cl)ccc1O)N1CCOCC1 (centres undefined),-4,1%,1%,1%,-1%,-8
Cc1ccc(C(=O)N/N=C2\CCc3ccccc32)c(C)c1,63*,-11%,-1%,24%,-8%,152*
CCc1ccc(S(=O)(=O)N2CCN(c3ccc(Cl)c(Cl)c3)CC2)cc1,nt,nt,-3%,nt,-7%,nt
COc1ccc(CCN2CN(S(=O)(=O)c3ccc(C)cc3)c3nc4ccccc4nc32)cc1OC,-2,-1%,1%,0%,-2%,-7
O=C(CC1NCCc2ccccc21)Nc1ccccc1 (centres undefined),24*,-5%,?,1%,-2%,35*
CCC(C)NC(=S)Nc1ccc(C(=O)OC)cc1 (centres undefined),26*,-2%,9%,0%,1%,56*
Cc1nc(-c2ccc(NC(=O)/C=C\C(=O)O)cc2)cs1,18*,-2%,-23%,10%,?,50*
CC(C)N(Cc1ccc(F)cc1)C(=O)c1cc2ccccc2oc1=O,43*,8%,0%,-2%,nt,55*
CC1=C(O)C(=O)C(C2=C(O)C(=O)C(C)=C(O)C2=O)=C(O)C1=O,nt,nt,nt,nt,2%,nt
Cc1nc(-c2ccc(S(=O)(=O)Nc3ccc(OC(F)(F)F)cc3)cc2)co1,nt,nt,12%,nt,0%,nt
CC(=O)c1cccc(OCc2cc(C(=O)N(C)Cc3cnccn3)no2)c1,51*,2%,-4%,-7%,-2%,88*
C[C@@H](C(=O)O)c1ccc(C(=O)c2ccccc2)s1,nt,nt,nt,12%[21.7 µM],-9%[33.2 µM],nt
CC(=O)Nc1cccc(-c2cc(C)c3cc4c(cc3n2)OCO4)c1,37*,-1%,2%,-17%,-1%,109*
CCCCN(CCCC)CCNC(=O)Cn1nc(CC)n2c(cc3sccc32)c1=O,nt,nt,4%,nt,4%,nt
N#Cc1ccc(C(=O)NCc2ccc3c(c2)CCN3C(=O)c2ccc(F)cc2)cc1,nt,nt,-1%,nt,0%,nt
Cc1cc(C)c(Cn2c(=O)n(CCCC(=O)NCc3ccc4c(c3)OCO4)c(=O)c3sccc32)c(C)c1,nt,nt,1%,nt,0%,nt
COC(=O)[C@@H]1C[C@H]1[C@@H](NC(=O)Oc1ccc(F)cc1)c1ccccc1,nt,nt,nt,-14%,nt,nt
COCC(=O)N1CCC(Oc2ccc(C(=O)N3CCCCCCC3)cc2)CC1,-2,5%,-3%,3%,0%,18
CCc1ccc(S(=O)(=O)NCC2(N3CCOCC3)CCCCC2)cc1,nt,nt,-24%,nt,-4%,nt
SMILES,Cycloheximide cs,LmPK inh,Sm TGR block,FBPA Giardia inh,Tb PYK inh,Shiga inhibitor
N#CCCN(C(=O)COC(=O)/C=C/c1cccs1)c1ccccc1,nt,nt,nt,nt,4%,nt
COC(=O)c1ccccc1NC(=O)CSc1ccccc1,1,-6%,-3%,-6%,-5%,25
COc1cccc(-c2nc(NC3CCNCC3)c3ccccc3n2)c1,nt,nt,nt,-8%,nt,nt
O=C(Nc1ccc2[nH]ncc2c1)c1cccc(F)c1,29*,-3%,-19%,-1%,-4%,65*
CC(=O)c1cccc(NC(=O)c2cnn(-c3ccccc3)c2C)c1,45*,1%,6%,?,0%,90*
O=C(/C=C/c1ccco1)Nc1ccccc1N1CCOCC1,1,0%,20µM*,10%,-7%,-5
CC(C)Oc1ccc(C(=O)Nc2c3c(nn2-c2ccccc2)CS(=O)(=O)C3)cc1,-5,0%,-9%,nt,4%,-4
Cc1cccc(NC(=O)CCNS(=O)(=O)c2ccc3c(c2)CCCC(=O)N3)c1C,nt,nt,0%,nt,1%,nt
CCCOc1ccc(/C=N/NC(=O)CSc2ccccn2)cc1OC,36*,0%,3%,4%,2%,85*
CCC(C)(C)n1nnnc1C(c1ccc(N(C)C)cc1)N1CCN(C2CCCCC2)CC1 (centres undefined),-2,1%,22µM*,-3%,-19%,-13
O=C1NCCN/C1=C\C(=O)c1ccccc1,33*,-4%,4%,3%,-5%,26
CCOc1ccc(C(=O)NCC(C)C)cc1,22*,-9%,2%,18%,1%,57*
CCC(C)(C)c1ccc(Oc2cccc(C(=O)O)c2)cc1,39*,9%,4%,?,-6%,163*
COc1cc(OC)c(NC(=O)CSc2nc3ccncc3[nH]2)cc1Cl,nt,nt,2%,nt,-3%,nt
COc1ccc(C2CC(=O)N3CN(Cc4ccco4)CSC3=C2C#N)cc1 (centres undefined),3,-1%,40µM*,?,?,31
C=C1C(=O)O[C@H]2[C@H]1[C@H](OC(=O)CC(=O)O[C@@H]1C[C@@H](C)[C@@H]3C=CC(=O)[C@@]3(C)[C@H]3OC(=O)C(=C)[C@H]13)C[C@@H](C)[C@H]1C=CC(=O)[C@]12C,-2,15%,8.9µM*,-9%,-13%,3
O=S(=O)(Nc1ccc2c(c1)OCCO2)c1cccc2nsnc12,49*,5%,0%,-9%,-1%,77*
CCN(C(=O)CSc1nc2ccc([N+](=O)[O-])cc2s1)C1CCS(=O)(=O)C1 (centres undefined),13*,-2%,-29%,-12%,2%,-3
O=c1[nH]c(SCC2CCCCO2)nc2ccccc12 (centres undefined),24*,2%,0%,-7%,-12%,81*
Cc1cc(C)c2c(=O)cc(C(=O)Nc3sc4c(c3C(=O)NCC3CCCO3)CCCC4)oc2c1 (centres undefined),nt,nt,10%,nt,-1%,nt
Cc1ccccc1NCc1cccn1-c1nnc(N2CCC(C)CC2)s1,nt,nt,-1%,nt,-5%,nt
NS(=O)(=O)c1cccc(NC(=O)c2ccno2)c1,1,4%,52%,-1%,-5%,3
CCS(=O)(=O)N1CCc2cc(C(=O)N3CCN(c4ccc(OC)cc4)CC3)ccc21,nt,nt,-4%,nt,-4%,nt
O=C(c1cnc(N2CCCCC2)c2ccccc12)N1CCN(c2cccc(Cl)c2)CC1,nt,nt,-3%,nt,-2%,nt
CC1(C(=O)NCCN2CCOCC2)C=CC2(CCCCC2)N1C(=O)c1ccccc1 (centres undefined),26*,-6%,-12%,0%,2%,33
